# PubChem BioAssay AID504408 (Broad Institute, 2011)
# About 5,200 (1.7%) of roughly 300,000 compounds were called active.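 How the source made its calls: active means mean replicate activation of at least 50% with a set share of replicates each reaching 50%; inconclusive means only one of those two conditions met; inactive means mean below 50% and too few replicates reaching it.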 This excerpt belongs to a sample that is enriched for actives.
# Assay: HSF-1 activators, primary screen, NIH3T3-HGL cells, MG132 stress, luminescence, single point (AID 504408);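 further: 0% = median of the neutral control wells and 100% = twice that signal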
# Conditions: NIH3T3-HGL HSF-1 luciferase reporter, MG132, 8 h; at 9 µM; hits give high values; 100% = twice DMSO control signal
row,SMILES,activation
1,CC(C)(C)c1ccc(C(=O)NCc2ccco2)cc1,-17.1% (inactive)
2,c1ccc2[nH]c(-c3nc4ccccc4[nH]3)nc2c1,77.8% (active)
3,COc1cccc(NC(=S)NCc2ccccn2)c1,15.3% (inactive)
4,COc1ccc(-c2csc(NC3OC(=O)c4ccccc43)n2)cc1 (centres undefined),20.2% (inactive)
5,Cc1csc(NC(=O)C2=COCCO2)n1,13% (inactive)
6,CN(CC(=O)Nc1cccc(F)c1)C(=O)C1CC(=O)N(CCc2ccccc2)C1 (centres undefined),-1.17% (inactive)
7,CCc1c(C)sc(NC(=O)c2ccc(Br)o2)c1C(=O)OC,64.8% (active)
8,C=CCn1c(SCc2ccc(C(=O)NCCO)cc2)nc2ccccc2c1=O,-5.63% (inactive)
9,O=C(CSc1n[nH]c(-c2cccs2)n1)N1CCCCC1,-14% (inactive)
10,Clc1ccc(-c2ncc3ccccn23)c(Cl)c1,69.3% (active)
11,COc1ccc(C2=NN(C(=O)c3cccnc3)C(c3ccccc3)C2)cc1 (centres undefined),4.6% (inactive)
12,O=C(Nc1cccc2c1CCCC2)c1ccc(F)cc1,-3.19% (inactive)
13,O=C1CCCN2N=C(SCC(=O)Nc3ccc(Br)cc3)SC2=N1,112% (active)
14,Cc1ccc(C(=O)/C=C/Nc2ccc(S(=O)(=O)Nc3onc(C)c3C)cc2)cc1,2.18% (inactive)
15,CCOC(=O)C(CCOc1cccc(CC)c1)C(=O)OCC,109% (active)
16,Cc1cc(Oc2ccc(Cl)cc2)nc(SCC(=O)c2ccccc2)n1,2.82% (inactive)
17,Cc1ccc(S(=O)(=O)N2CCN(C(=O)c3ccc(-n4cncn4)c([N+](=O)[O-])c3)CC2)cc1,-21.4% (inactive)
18,COC(=O)c1ccc(COC(=O)C2CCN(S(=O)(=O)c3c(Cl)cccc3Cl)CC2)o1,-1.35% (inactive)
19,CCCCN(C(=O)c1ccc(S(=O)(=O)N2CCOCC2)cc1)C1CCS(=O)(=O)C1 (centres undefined),-15% (inactive)
20,Cc1ccc(S(=O)(=O)NCCSc2ccccc2)cc1[N+](=O)[O-],-0.244% (inactive)
21,CC12CCC(=O)N1C(C(=O)NCCN1C(=O)S/C(=C\c3ccccc3F)C1=O)CS2 (centres undefined),3.07% (inactive)
22,CCOC(=O)c1cc(C(C)C)sc1NC(=O)COC(=O)c1nccnc1N,-14.3% (inactive)
23,CCOc1cc(C(C(=O)NCC2CCCO2)N(C(=O)Cn2nnc3ccccc32)c2cccc(OC)c2)ccc1O (centres undefined),-1.11% (inactive)
24,CN1CCN(C2Cc3ccc(Cl)cc3Sc3ccc(F)cc32)CC1 (centres undefined),-3.39% (inactive)

row,SMILES,activation
1,Oc1c(C(c2ccccn2)N2CCOCC2)ccc2cccnc12 (centres undefined),73.3% (active)
2,Cc1ccc(C)c(OCCC(=O)OCC(=O)NC(=O)NCc2ccccc2)c1,-2.69% (inactive)
3,CC(=O)Nc1ccc(C(=O)NNC(=O)CCCCC(=O)NNC(=O)c2ccc(NC(C)=O)cc2)cc1,0.0985% (inactive)
4,O=C(CCN1C(=O)C2CCCCC2C1=O)Nc1ccc(OC(F)F)cc1 (centres undefined),20.6% (inactive)
5,Cc1nnc(N/N=C/c2cccs2)[nH]c1=O,-4.02% (inactive)
6,COc1ccc(S(=O)(=O)N2CCOCC2)cc1NC(=O)CSc1ncnc2ccccc12,72.7% (active)
7,CCn1c(SCC(=O)Nc2ccc3c(c2)OCCO3)nnc1C(C)C,-3.33% (inactive)
8,N#C/C(=C(\O)CCl)c1nnc2n1CCCCC2,-4.83% (inactive)
9,CC(C)CCNC(=O)c1ccc2c(Cl)c3c(nc2c1)CCC3,-56.3% (inactive)
10,COc1ccc(NC(=O)CN(C)C(=O)/C=C/c2cn(Cc3ccccc3)nc2-c2cccnc2)cc1,1.78% (inactive)
11,Cc1ccc(CSCC(=O)N(C)CC(=O)Nc2ccc(C)cc2)cc1,-77.8% (inactive)
12,CCC(CC)NC(=O)CSc1nnc(-c2c[nH]c3ccccc23)o1,12.5% (inactive)
13,Cc1ccc(S(=O)(=O)c2nnn3c2nc(N2CCN(c4ccccn4)CC2)c2ccccc23)cc1,30.6% (inactive)
14,N#C/C(=C(/O)COC(=O)COc1ccc(Cl)cc1)c1nc2ccccc2[nH]1,25.2% (inactive)
15,c1ccc(CN=C2Nc3ccccc3CS2)nc1,58% (active)
16,Brc1ccccc1C1N=C(c2ccccc2)NO1 (centres undefined),9.38% (inactive)
17,Cc1noc(C)c1COc1ccc2ccc(=O)oc2c1,0.156% (inactive)
18,CCOC(=O)C1=C(c2ccccc2)NC(=O)NC1c1cc(OCC)c(O)c([N+](=O)[O-])c1 (centres undefined),29.6% (inactive)
19,CCC(c1nnnn1Cc1ccco1)N(Cc1cc2cc(OC)ccc2[nH]c1=O)C1CCCCC1 (centres undefined),136% (active)
20,COc1cc(/C=N/Nc2nc3ccccc3s2)ccc1O,193% (active)
21,S=c1[nH]c(-c2cccs2)cn1-c1ccccc1,33.3% (inactive)
22,C#CCOc1ccccc1/C=C1/C(=O)ON=C1C,-2.14% (inactive)
23,O=C1CC(c2cccc(Cl)c2)CC(O)=C1C=Nc1ccccc1 (centres undefined),116% (active)
24,Cc1ccc(NNC(=O)c2c(F)cccc2Cl)cc1Cl,0.438% (inactive)

row,SMILES,activation
1,CC(C)C(=O)OCC(=O)Nc1ccc2c(c1)CCC2,41.4% (inactive)
2,O=C(NN1CCOCC1)c1cccc(F)c1,13.3% (inactive)
3,O=C(O)c1cccc(S(=O)(=O)Nc2ccc(O)cc2Sc2nc3ccccc3s2)c1,1.08% (inactive)
4,O=C(Nc1ccc2c(c1)CCC2)c1ccc(Br)s1,71% (active)
5,Cc1cccc(N2C(=O)SC(N(CC(=O)O)c3cccc(C)c3)C2=O)c1 (centres undefined),17.2% (inactive)
6,CC(OC(=O)CNC(=O)c1cccc(F)c1)C(=O)NC1CCCCC1C (centres undefined),-3.7% (inactive)
7,N#CC(=C1CCCC1)c1nc(-c2ccc(Cl)cc2)cs1,62.5% (active)
8,Cc1ccc(Cc2nc(-c3cccc(C)c3)no2)cc1,17.5% (inactive)
9,O=C(c1cc(-c2ccco2)nc2ccccc12)N(Cc1nnc(-c2ccc(Cl)cc2)o1)C1CC1,16.1% (inactive)
10,O=C(O)C1C2C=CC(C2)C1C(=O)NCc1ccccc1 (centres undefined),-13% (inactive)
11,O=C(CCC(=O)c1cccs1)Nc1nc2ccccc2s1,10.8% (inactive)
12,O=C(CNC(=O)c1ccccc1Br)NCCSc1ccc(Br)cc1,8.99% (inactive)
13,Cc1cn(COC/C=C/c2ccccc2)c(=O)[nH]c1=O,-6.12% (inactive)
14,O=C(C(Cl)Cl)N1CCN(c2ccccn2)CC1,3.47% (inactive)
15,O=C1[C@H]2[C@@H](c3ccc(Cl)cc3)N3C(=O)N(c4cccc(F)c4)C(=O)[C@@]3(Cc3ccccc3)[C@H]2C(=O)N1C1CCCCC1,-0.394% (inactive)
16,CCCCn1c(N)c(N(CCOC)C(=O)c2cccc(S(=O)(=O)N(C)c3ccccc3)c2)c(=O)[nH]c1=O,0.234% (inactive)
17,CN(CC(=O)Nc1cccc(F)c1)C(=O)C1CSC2(C)CCC(=O)N12 (centres undefined),1.13% (inactive)
18,O=C(CSc1ccc(-c2ccc(-n3cccn3)cc2)nn1)Nc1ccc([N+](=O)[O-])cc1,8.59% (inactive)
19,CCc1nnc(SCc2cccc(F)c2)nc1CC,-33.8% (inactive)
20,Cc1noc(C)c1CSCC(=O)Nc1ccc(Br)cc1Cl,1.94% (inactive)
21,Cc1cc(NC(=O)CCS(=O)(=O)c2ccc(F)cc2)no1,-7.32% (inactive)
22,O=C(Nc1ccc(N2CCCCC2)cc1)c1cc(S(=O)(=O)N2CCOCC2)ccc1F,12.6% (inactive)
23,COc1ccc(NC(=O)CN(C)C(=O)CC2CCCCC2)cc1,0.174% (inactive)
24,O=C(NCCc1c[nH]c2ccccc12)c1cccc(Br)c1,7.52% (inactive)

row,SMILES,activation
1,COc1ccc(/C=N/NC(=O)c2cc(-c3cccc(C)c3)nc3ccccc23)cc1O,11.4% (inactive)
2,O=C(Nc1ccncc1)c1c(F)cccc1F,-55.9% (inactive)
3,O=C(Nc1ccc(Br)cn1)c1ccc([N+](=O)[O-])o1,131% (active)
4,O=C(/C=C\NCC(=O)c1ccccc1)c1ccccc1,16.4% (inactive)
5,NS(=O)(=O)c1ccc(CCNC(=O)CN2C(=O)c3ccccc3S2(=O)=O)cc1,-4.15% (inactive)
6,O=C(O)CCCCc1nc2ccccc2s1,13% (inactive)
7,CCOC(=O)N1CCN(Cc2nnc(-c3ccccc3Cl)o2)CC1,-16.1% (inactive)
8,CC1CCN(c2ccc(-c3ccc(NC(=O)c4ccco4)cc3)nn2)CC1,-39.2% (inactive)
9,COc1ccc(F)cc1S(=O)(=O)Nc1ccc2c(c1)OCO2,53.7% (active)
10,COc1ccc(-c2cn(-c3ccc(OC)cc3)c(=S)[nH]2)cc1,56.7% (active)
11,O=C(N/N=C/c1ccc([N+](=O)[O-])o1)c1cn(-c2ccccc2)nc1-c1ccc(F)cc1,3.06% (inactive)
12,FC(F)Oc1ccc(NC(=S)NCc2ccco2)cc1Cl,7.43% (inactive)
13,CN(C)CCCNC(=O)/C=C/c1ccc(OCc2c(F)cccc2Cl)cc1,-16.4% (inactive)
14,CCOc1ccc(NC(=O)CN(C)C(=O)COc2cccc(CC)c2)cc1OCC,-14.1% (inactive)
15,Cc1ccc(C(=O)N/N=C/c2cccc3ccccc23)cn1,15.6% (inactive)
16,COc1ccc(C(=O)n2nc(-c3ccc(Cl)cc3)nc2N)cc1OC,71.9% (active)
17,COc1ccc(N2CCN(C(=O)/C(C#N)=C/c3ccccc3)CC2)cc1,-4.53% (inactive)
18,COc1ccccc1-n1nnnc1S(=O)(=O)Cc1ccc(Cl)cc1,235% (active)
19,CCOc1ccc(C(=O)Nc2cc(Cl)ccc2-n2cncn2)cc1OC,-15.6% (inactive)
20,Cc1ccc(CNS(=O)(=O)CCNC(=O)c2ccccc2)cc1,-0.388% (inactive)
21,COC(=O)C(C)Oc1ccc2c(c1)O/C(=C\c1cccc(Br)c1)C2=O (centres undefined),-3.63% (inactive)
22,CCc1ccc(N(CC(=O)Nc2sc3c(c2C(=O)OC)CCCC3)S(C)(=O)=O)cc1,59.7% (active)
